According to PubChem BioAssay (NCATS):
Results filed as inconclusive are left out. Activity calls are given as the source filed them. The call rests on the fitted dose curve; in most records, active means well fitted inhibition curve with a large enough effect; inconclusive means small, poorly fitted or top-dose-only effect; inactive means flat fitted curve, though single readings scatter.

Each compound was assayed on CRL-7250 (assay: qHTS assay to identify novel small-molecules to repurpose for Merkel cell carcinoma treatment (AID 1296009; further: nearly all actives have a fitted effect of over 60% in size)). Details: MCC and control cell lines, CellTiter-Glo viability, 72 h; series mostly up to 92 µM; activity change, negative = cytotoxicity: at the top concentration.
Method in brief: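 Dose-response viability screen; 72 hr exposure at 37 degree celsius; CellTiter-Glo added, 10 min room temperature, luminescence read; RLUs scaled between no-cell and DMSO wells.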

Compound | outcome
Cn1c(SCC(=O)N2CCC[C@H]2C(=O)Nc2ccccc2-c2ccccc2)nc2ccccc21 | inactive
CC(=C\C(C)O)/C=C(\C)C(=O)CC1CC(CC(N)=O)CC(=O)O1 (configuration not stated) | inactive
CC1=CC(=O)C(=C(C)C)CC2C(C)(O)CCC12O (configuration not stated) | inactive
CC(=O)OC1C(OC(=O)c2ccccc2)C2C(C)(C)CCC(OC(C)=O)C2(C)C23CCC(C)(C2)C(=O)CC13 (configuration not stated) | inactive [at 17.4 µM]
CC(C)CC(=O)OC[C@H]1O[C@@](COC(=O)CC(C)C)(O[C@H]2O[C@H](CO)[C@@H](O)[C@H](O)[C@H]2OC(=O)CC(C)C)[C@@H](OC(=O)CC(C)C)[C@@H]1O | inactive [at 17.4 µM]
CC1=C(CO)CC(C(C)C2CCC3C4CC=C5CC(OC6OC(COC7OC(CO)C(O)C(O)C7O)C(O)C(O)C6O)CC(O)C5(C)C4CCC23C)OC1=O (configuration not stated) | inactive [at 17.4 µM]
COc1ccc(C)c2sc(NC(=O)c3ccncc3)nc12 | inactive
